Screens: PubChem BioAssay, several laboratories
Rows were chosen to be rich in hits. Some 22% of all compounds tested hit in one or more screens of this group.
CYP2C9 act: increases human cytochrome P450 2C9 activity | P11712 | actives 1.4% (n = 96,000) | activation factor at 5 µM | AID 1024 | recombinant CYP2C9, luciferin-H conversion, luminescence; stronger effect = higher value; factor 1 = untreated enzyme, 0 = blocked;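 active means activation factor of 2 or more for CYP2C9 at a 5 µM dose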
CYP2C19 act: increases human CYP2C19 enzyme activity; P33261; 96,000 tested, under 10 active; activation factor at 5 µM; recombinant CYP2C19, luciferin-H EGE luminescence; stronger effect = higher value; 0 = fully inhibited enzyme, 1 = untreated enzyme;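 active means activation factor of at least 2 at 5 µM in the primary screen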
Target sequence (P33261 whole entry, looked up): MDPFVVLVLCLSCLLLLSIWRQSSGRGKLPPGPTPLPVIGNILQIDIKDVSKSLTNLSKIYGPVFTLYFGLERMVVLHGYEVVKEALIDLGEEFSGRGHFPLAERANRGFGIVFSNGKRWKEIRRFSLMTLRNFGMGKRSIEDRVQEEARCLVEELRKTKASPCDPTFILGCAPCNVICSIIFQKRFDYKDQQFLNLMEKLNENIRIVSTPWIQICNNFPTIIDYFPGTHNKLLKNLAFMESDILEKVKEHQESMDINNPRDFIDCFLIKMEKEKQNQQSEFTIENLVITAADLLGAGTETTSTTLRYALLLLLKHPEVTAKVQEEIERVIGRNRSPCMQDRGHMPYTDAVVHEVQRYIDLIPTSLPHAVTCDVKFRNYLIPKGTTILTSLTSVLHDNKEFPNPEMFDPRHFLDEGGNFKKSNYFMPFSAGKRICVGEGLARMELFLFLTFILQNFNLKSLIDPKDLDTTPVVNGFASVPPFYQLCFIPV
CYP2C19 inhib: human CYP2C19 inhibition; P33261; CYP2C19 Supersomes, luciferin-H EGE luminescence, 30 min; inhibition, % at 5 µM; actives 21% (n = 96,000); AID 778;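 active means CYP2C19 inhibition above a set limit at 5 µM in the primary screen, cut at about 50% in these data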
Measles CPE: protection of cells from measles virus; Measles virus-infected cells, CPE protection, absorbance; protection (pct of control), % at 4 µM; actives 1.5% (n = 140,000); AID 841; in the data active means protection mostly above about 24%, no sharp cut-off; inactive means mostly below about 26%
CYP2C9 inhib: human CYP2C9 inhibition | P11712 | CYP2C9 Supersomes, luciferin-H conversion, luminescence | inhibition, % at 5 µM | actives 20% (n = 96,000);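 active means blocking of liver enzyme CYP2C9 beyond about 50% at 5 µM, limit read from the data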
Numbers stand for hits; – = inactive; · = no result given.

SMILES | CYP2C9 act | CYP2C19 act | CYP2C19 inhib | Measles CPE | CYP2C9 inhib
CC(=O)N(C1=C(O)c2ccccc2C(=O)C1=O)C1CCCCC1 | · | · | · | – | ·
CC1Cc2ccccc2N1c1ncnc2c1nnn2Cc1ccccc1Cl (configuration not stated) | · | · | · | – | ·
COC(=O)COc1ccc(S(=O)(=O)N2CCN(c3ccc(F)cc3)CC2)cc1 | – | – | – | – | –
COc1ccc(NC(=O)CSc2nnc(C3CCCCC3)n2-c2ccccc2)cc1 | – | – | – | – | –
CC(C)c1ccc(C2NC(=O)NC3=C2CCc2ccccc23)cc1 (configuration not stated) | – | – | – | – | –
C/C=C/Cn1c(SCc2ccc(Cl)cc2)nc2c1c(=O)[nH]c(=O)n2C | – | – | – | – | 57.8
CCOC(=O)C(C)Sc1nnc(CNC(=O)c2ccc(OC)cc2)n1C1CCCCC1 (configuration not stated) | – | – | 62 | – | –
C/C(=N/NC(=O)CCCOc1ccc(Cl)cc1Cl)c1ccc(C)o1 | · | · | · | – | ·
CC(C)CCNC(=O)c1ccc2c(c1)N(Cc1ccccc1)C(=O)CS2=O (configuration not stated) | – | – | – | – | 50
COc1ccccc1OCCOCCn1cnc2ccccc2c1=O | – | – | 66.9 | – | –
Nc1nc2n(n1)C(c1ccccc1Cl)CC(c1ccc(F)cc1)N2 (configuration not stated) | – | – | 73 | – | –
Cc1ccc(C2CC(c3ccccc3Cl)n3nc(N)nc3N2)cc1 (configuration not stated) | – | – | – | – | –
Cc1nc(C)c(C(=O)N/N=C/c2cn(C)c3ccccc23)s1 | – | – | 53 | – | –
COCCN(CCOC)S(=O)(=O)c1ccc(OC)cc1 | – | – | – | – | –
CCOc1ccccc1N(CC(=O)NCc1ccc(OC)cc1)S(C)(=O)=O | – | – | 89 | – | 62
CN(c1cccc(Cl)c1)S(=O)(=O)c1cccc(C(=O)Nc2ccc3c(c2)CCC3)c1 | · | · | · | – | ·
CCOc1ccc(N=C(NC#N)SCC(=O)NC2CC2)cc1 | – | – | – | – | –
CCOC(=O)c1nnn(-c2nn3nnnc3c3ccccc23)c1C | – | – | – | – | 55
COc1nc(NCc2cccnc2)nc(OC)n1 | – | – | – | – | –
COc1cccc(C2(O)CCN(C(=O)Cc3cccnc3)CC2)c1 | – | – | 73 | – | –
Cc1ccc(O)c(-c2cc(-c3cccc(F)c3)n[nH]2)c1 | – | – | – | – | 68.8
CN(C)c1ccc(C2C3C(=O)NC(=O)C3ON2c2ccc(Cl)cc2)cc1 (configuration not stated) | – | – | 51 | – | –
O=C(CCCOc1ccc(Cl)cc1Cl)N1CCN(c2ccccn2)CC1 | – | – | 76 | – | –
COc1ccccc1N1CCN(C(=O)c2cc3sccc3n2C)CC1 | – | – | 66.0 | – | –
C=CCC(CC=C)(NC(=O)c1ccccc1C(=O)O)c1ccccc1 | · | · | · | – | ·
SMILES | CYP2C9 act | CYP2C19 act | CYP2C19 inhib | Measles CPE | CYP2C9 inhib
CC(=O)NC1C(c2nc3ccccc3s2)=C(c2ccccc2)C(=O)N1c1ccc(C)cc1 (configuration not stated) | – | – | – | – | –
O=C(NCc1ccccc1)c1cccc(NC(=O)c2ccco2)c1 | – | – | 55.5 | – | 85.3
CC(=O)Nc1ccc(S(=O)(=O)N2CCN(C(C)CCc3ccccc3)CC2)cc1 (configuration not stated) | – | – | – | – | 56
CCCCOc1ccc(S(=O)(=O)Nc2cccnc2)cc1 | – | – | 61 | – | 89
CCCCNC(=O)CCCCC(=O)N/N=C/c1cccc(Cl)c1 | · | · | · | – | ·
COCCn1c(C)cc(C(=O)CSc2nnc(C)s2)c1C | – | – | – | – | –
CCNC(=O)N1CCOCC1 | – | – | – | – | –
O=[N+]([O-])c1cc(Cl)ccc1NCCNc1ncc(C(F)(F)F)cc1Cl | – | – | 88.1 | – | –
COc1ccc(C=Nc2cccc3c(=O)[nH][nH]c(=O)c23)c2ccccc12 | – | – | – | – | 78.8
OC1(c2cccc(C(F)(F)F)c2)CCN(c2ncnc3c2[nH]c2ccc(F)cc23)CC1 | – | – | 71.0 | – | 85.2
Cc1[nH]nc2c1C1(CCN(C(=O)c3ccccc3)CC1)C(C#N)=C(N)O2 | – | – | – | – | –
CCCCSc1nc(C)c(CC(=O)OC)c(=O)[nH]1 | – | – | – | – | –
COc1ccc(Sc2cnn(-c3ccccc3)c(=O)c2Cl)cc1 | – | – | – | – | 85
Cc1nc(CNS(=O)(=O)c2ccc3c(c2)CCCC3)cs1 | 2.4 | – | – | – | –
Cc1cc(Cl)ccc1Oc1ncc(CN2CCN(c3ccccc3)CC2)s1 | – | – | – | – | –
COc1ccc(S(=O)(=O)N(CCc2ccccc2)CC(=O)N2CCOCC2)cc1 | – | – | – | – | –
Cc1nn(C)c(C(=O)NNC(=S)Nc2ccc(F)cc2)c1[N+](=O)[O-] | – | – | – | – | 52
N#CCC(=O)N/N=C/c1ccc(Sc2nc3ccccc3s2)o1 | – | – | 78 | – | –
CC1=C(C(=O)OCC(C)C)C(c2cccs2)NC(=S)N1 (configuration not stated) | · | · | · | – | ·
COc1cccc(Nc2nc(=O)[nH]nc2C)c1 | – | – | – | – | –
O=C(CSc1nccn1-c1ccc(Cl)cc1)NCc1ccc2c(c1)OCO2 | – | – | 99.6 | – | 98.3
NC(=S)N/N=C/C=C/c1ccccc1 | · | · | · | – | ·
O=C(CN1CCC(n2nnc3cc(F)ccc32)CC1)NCCc1nc2ccccc2[nH]1 | – | – | – | – | –
O=c1[nH][nH]c(-c2ccccc2)c1C=Nc1cccc(Cl)c1 | – | – | 53 | – | –
O=C(Nc1ccccc1)OC1CCC2CC1CCC2OC(=O)Nc1ccccc1 (configuration not stated) | · | · | · | – | ·
SMILES | CYP2C9 act | CYP2C19 act | CYP2C19 inhib | Measles CPE | CYP2C9 inhib
C=CCNC(=O)/C(C#N)=C/c1cn(-c2ccccc2)nc1-c1cccs1 | · | · | · | – | ·
CCCC(=O)NC(=S)Nc1ccccc1C(F)(F)F | – | – | 54.9 | – | 50.0
Cn1c(C(C#N)C2=C(Cl)C(=O)N(c3ccccc3)C2=O)nc2ccccc21 (configuration not stated) | – | – | 78 | – | 92
COc1ccc(S(=O)(=O)N2CCC(C(=O)NCc3ccccn3)CC2)cc1C | 2.3 | – | – | – | –
CC(=O)Nc1cc(C(=O)N2CCCC2)ccc1Sc1ccc(Cl)cc1 | – | – | – | – | –
O=C(CCCOc1ccc(Cl)cc1Cl)n1nnc2ccccc21 | · | · | · | – | ·
COc1ccc2[nH]cc(C(=O)CN(C)CCc3ccc(OC)c(OC)c3)c2c1 | – | – | 85.3 | – | 91.4
COc1cc(C(C#N)N2N=C(c3ccccc3)CC2c2ccccc2)ccc1O (configuration not stated) | – | – | – | – | 58
COc1ccc(/C=C2\SC(=O)N=C2N)cc1OC | · | · | · | – | ·
CCN(CC(N)=O)S(=O)(=O)c1ccc(Br)cc1 | – | – | – | – | –
